Reference: PubChem BioAssay AID1159580 (chemical genetic matrix, 2015)
“And” between values parts separate entries of the source, which are not always exact repeats. Equal entries are not always repeated. The whole screen tested about 5,500 compounds, of which about 2,000 (36%) were called active. Not shown: some 18% with an inconclusive outcome. Rule as the data show it: active = normalized growth mostly below about 0.91 (no sharp cut-off); inconclusive = no clear call, values can overlap the other calls; inactive = mostly above about 0.92. Some of the results follow.

Assay: chemical genetic growth profiling, strain panel (AID 1159580);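 also: tested at 20 µM; growth read once vehicle control cultures reached saturation at 30 °C; 1 = growth at the plate median or of vehicle wells; lower values mean less growth of the strain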
Conditions: growth OD
[1] = S. cerevisiae deletion strains, locus YAL013W, strain DEP1, active compounds read low
[2] = S. cerevisiae deletion strains, locus YBR229C, strain ROT2, active compounds read low
[3] = S. cerevisiae deletion strains, locus YDL101C, strain DUN1, active compounds read low
[4] = S. cerevisiae deletion strains, locus YDL134C, strain PPH21, active compounds read low
[5] = S. cerevisiae deletion strains, locus YDR150W, strain NUM1, active compounds read low
[6] = S. cerevisiae deletion strains, locus YEL061C, strain CIN8, active compounds read low
[7] = S. cerevisiae deletion strains, locus YGR229C, strain SMI1, active compounds read low
[8] = S. cerevisiae deletion strains, locus YHR030C, strain SLT2, active compounds read low
[9] = S. cerevisiae deletion strains, locus YJR043C, strain POL32, active compounds read low
[10] = S. cerevisiae deletion strains, locus YJR075W, strain HOC1, active compounds read low
[11] = S. cerevisiae deletion strains, locus YLR039C, strain RIC1, active compounds read low
[12] = S. cerevisiae deletion strains, locus YLR262C, strain YPT6, active compounds read low
[13] = S. cerevisiae deletion strains, locus YNL153C, strain GIM3, active compounds read low
[14] = S. cerevisiae deletion strains, locus YNL322C, strain KRE1, active compounds read low
[15] = S. cerevisiae deletion strains, locus YPL055C, strain LGE1, active compounds read low

Measured: normalized growth

O=C(/C=N\Nc1ccccc1)Nc1ccccc1C(=O)O
inactive: [1] 0.975 | [2] 0.98 | [3] 0.99 | [4] 0.99 | [5] 0.883 | [6] 0.986 | [7] 1.02 | [8] 0.716 | S. cerevisiae deletion strains, locus YHR087W, strain rtc3, active compounds read low 0.92 | S. cerevisiae deletion strains, locus YJL187C, strain SWE1, active compounds read low 0.983 | [9] 0.989 | [10] 0.953 | S. cerevisiae deletion strains, locus YLR058C, strain SHM2 (second series), active compounds read low 0.97 | S. cerevisiae deletion strains, locus YML094W, strain GIM5, active compounds read low 0.922 | S. cerevisiae deletion strains, locus YMR219W, strain ESC1, active compounds read low 0.976 | [13] 0.965 | S. cerevisiae deletion strains, locus YNL298W, strain CLA4 (second series), active compounds read low 0.93 | [14] 0.982 | S. cerevisiae deletion strains, locus YNR030W, strain Alg12, active compounds read low 0.958 | [15] 0.86 | S. cerevisiae deletion strains, locus YPR135W, strain CTF4, active compounds read low 0.812
active: S. cerevisiae deletion strains, locus YGR078C, strain PAC10, active compounds read low 0.92 | [11] 0.297 | S. cerevisiae deletion strains, locus YLR085C, strain ARP6, active compounds read low 0.666 | [12] 0.242 | S. cerevisiae deletion strains, locus YPL241C, strain CIN2, active compounds read low 0.792

O=C(O)c1cccnc1Nc1cccc(C(F)(F)F)c1
active: S. cerevisiae deletion strains, locus YDL185W, strain tfp1, active compounds read low 0.896 | S. cerevisiae deletion strains, locus YIL125W, strain kgd1, active compounds read low 0.919 | S. cerevisiae deletion strains, locus YKL068W, active compounds read low 0.912 | S. cerevisiae deletion strains, locus YKL085W, strain MDH1 (second series), active compounds read low 0.916 | S. cerevisiae deletion strains, locus YKL085W, strain MDH1, active compounds read low 0.916 | S. cerevisiae deletion strains, locus YML124C, strain tub3, active compounds read low 0.933 | S. cerevisiae deletion strains, locus YNL271C, strain bni1, active compounds read low 0.916 | S. cerevisiae deletion strains, locus YPR141C, strain kar3, active compounds read low 0.895
inactive: [1] 0.97 | S. cerevisiae deletion strains, locus YAL040C, strain CLN3, active compounds read low 1.02 | S. cerevisiae deletion strains, locus YBR021W, strain FUR4, active compounds read low 0.922 | [2] 0.964 | S. cerevisiae deletion strains, locus YCL029C, strain bik1, active compounds read low 0.944 | S. cerevisiae deletion strains, locus YCL061C, strain MRC1 (second series), active compounds read low 1 | S. cerevisiae deletion strains, locus YDL035C, strain GPR1, active compounds read low 0.984 | S. cerevisiae deletion strains, locus YDL074C, strain BRE1, active compounds read low 0.999 | [3] 0.981 | [4] 0.946 | S. cerevisiae deletion strains, locus YDL192W, strain arf1, active compounds read low 0.942 | S. cerevisiae deletion strains, locus YDR101C, strain arx1, active compounds read low 0.967 | [5] 0.975 | S. cerevisiae deletion strains, locus YDR162C, strain NBP2, active compounds read low 0.968 | S. cerevisiae deletion strains, locus YDR318W, strain mcm21, active compounds read low 0.953 | S. cerevisiae deletion strains, locus YDR363W, strain ESC2, active compounds read low 1 | S. cerevisiae deletion strains, locus YDR388W, active compounds read low 0.941 | S. cerevisiae deletion strains, locus YDR502C, strain sam2, active compounds read low 0.963 | [6] 0.972 | S. cerevisiae deletion strains, locus YER002W, strain NOP16, active compounds read low 0.973 | S. cerevisiae deletion strains, locus YER110C, active compounds read low 0.954 | S. cerevisiae deletion strains, locus YER155C, strain BEM2, active compounds read low 0.931 | S. cerevisiae deletion strains, locus YER167W, strain BCK2, active compounds read low 0.957 | S. cerevisiae deletion strains, locus YGL078C, strain dbp3, active compounds read low 0.943 | S. cerevisiae deletion strains, locus YGL086W, strain mad1, active compounds read low 0.963 | S. cerevisiae deletion strains, locus YGL248W, strain PDE1, active compounds read low 0.989 | S. cerevisiae deletion strains, locus YGR135W, strain pre9, active compounds read low 0.95 | [7] 0.978 | S. cerevisiae deletion strains, locus YGR252W, strain gcn5, active compounds read low 0.911 | [8] 0.949 | S. cerevisiae deletion strains, locus YHR079C, strain IRE1 (second series), active compounds read low 0.942 | S. cerevisiae deletion strains, locus YHR094C, strain hxt1, active compounds read low 0.941 | S. cerevisiae deletion strains, locus YHR129C, strain ARP1, active compounds read low 0.953 | S. cerevisiae deletion strains, locus YHR200W, strain rpn10, active compounds read low 0.945 | S. cerevisiae deletion strains, locus YIL066C, strain RNR3, active compounds read low 0.973 | S. cerevisiae deletion strains, locus YIL073C, strain SPO22, active compounds read low 0.954 | S. cerevisiae deletion strains, locus YIR030C, strain dcg1, active compounds read low 0.939 | S. cerevisiae deletion strains, locus YJL095W, strain BCK1, active compounds read low 0.996 | S. cerevisiae deletion strains, locus YJL134W, strain LCB3, active compounds read low 0.953 | S. cerevisiae deletion strains, locus YJL168C, strain set2, active compounds read low 0.941 | S. cerevisiae deletion strains, locus YJL187C, strain SWE1 (second series), active compounds read low 1 | [9] 0.991 | [10] 0.981 and 1.02 | S. cerevisiae deletion strains, locus YKL009W, strain mrt4, active compounds read low 0.944 | S. cerevisiae deletion strains, locus YKL190W, strain CNB1, active compounds read low 0.979 | S. cerevisiae deletion strains, locus YKR001C, strain vps1, active compounds read low 0.949 | [11] 0.966 | S. cerevisiae deletion strains, locus YLR058C, strain SHM2, active compounds read low 0.969 | S. cerevisiae deletion strains, locus YLR102C, strain apc9, active compounds read low 0.938 | [12] 0.975 | S. cerevisiae deletion strains, locus YLR268W, strain sec22, active compounds read low 0.978 | S. cerevisiae deletion strains, locus YLR330W, strain CHS5, active compounds read low 0.943 | S. cerevisiae deletion strains, locus YLR342W, strain FKS1 (second series), active compounds read low 0.936 | S. cerevisiae deletion strains, locus YLR371W, strain rom2, active compounds read low 0.951 | S. cerevisiae deletion strains, locus YLR418C, strain cdc73, active compounds read low 0.909 | S. cerevisiae deletion strains, locus YML016C, strain PPZ1, active compounds read low 0.967 | S. cerevisiae deletion strains, locus YML032C, strain rad52, active compounds read low 0.966 | S. cerevisiae deletion strains, locus YMR078C, strain ctf18, active compounds read low 0.945 | S. cerevisiae deletion strains, locus YMR223W, strain ubp8, active compounds read low 0.958 | S. cerevisiae deletion strains, locus YMR263W, strain SAP30, active compounds read low 0.973 | S. cerevisiae deletion strains, locus YMR307W, strain GAS1, active compounds read low 0.881 | S. cerevisiae deletion strains, locus YNL067W, strain RPL9B, active compounds read low 1.02 | [13] 0.991 | S. cerevisiae deletion strains, locus YNL175C, strain NOP13, active compounds read low 0.981 | S. cerevisiae deletion strains, locus YNL197C, strain WHI3, active compounds read low 1 | S. cerevisiae deletion strains, locus YNL224C, strain SQS1, active compounds read low 0.969 | S. cerevisiae deletion strains, locus YNL233W, strain BNI4, active compounds read low 0.988 | S. cerevisiae deletion strains, locus YNL250W, strain rad50, active compounds read low 0.9 | S. cerevisiae deletion strains, locus YNL298W, strain CLA4, active compounds read low 0.942 | S. cerevisiae deletion strains, locus YNL307C, strain MCK1, active compounds read low 0.937 | [14] 0.969 and 1.02 | S. cerevisiae deletion strains, locus YNR052C, strain pop2, active compounds read low 0.949 | S. cerevisiae deletion strains, locus YOL006C, strain TOP1, active compounds read low 0.99 | S. cerevisiae deletion strains, locus YOL012C, strain htz1 1.13 | S. cerevisiae deletion strains, locus YOL147C, strain pex11, active compounds read low 0.935 | S. cerevisiae deletion strains, locus YOR061W, strain CKA2, active compounds read low 0.974 | S. cerevisiae deletion strains, locus YOR069W, strain VPS5, active compounds read low 0.956 | S. cerevisiae deletion strains, locus YOR083W, strain WHI5 (second series), active compounds read low 0.992 | S. cerevisiae deletion strains, locus YOR136W, strain idh2, active compounds read low 0.98 | S. cerevisiae deletion strains, locus YOR144C, strain elg1, active compounds read low 0.944 | S. cerevisiae deletion strains, locus YOR184W, strain ser1, active compounds read low 0.968 | S. cerevisiae deletion strains, locus YOR316C, strain cot1, active compounds read low 0.931 | [15] 1.04 and 1.01 | S. cerevisiae deletion strains, locus YPR119W, strain clb2, active compounds read low 0.934 | S. cerevisiae deletion strains, locus YPR163C, strain tif3, active compounds read low 0.95 | S. cerevisiae deletion strains, locus YPR167C, strain met16, active compounds read low 0.938 | S. cerevisiae deletion strains, strain wtn01, active compounds read low 0.957 | S. cerevisiae strains, strain wild type, active compounds read low 0.981
